Experimental data published in paper PMC5540273 (PLoS ONE, 2017).

Columns and labels:
Conditions in all cases: concentration: 1 μM, replicates: in singlicate; n = 1
TAK1 = tested on: T1, TAK1
T1 construct: gene MAP3K7

TAOK1 = tested on: TAOK1
TAOK2 = tested on: TAOK2
TAOK3 = tested on: TAOK3
TBK1 = tested on: TBK1
TEC = tested on: TEC
TESK1 = tested on: TESK1
TGFBR1 = tested on: TGFBR1
TGFBR2 = tested on: TGFBR2
TIE1 = tested on: TIE1
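Note: KINOMEscan kinase panel screen.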

SMILES | %Inh (TAK1) | %Inh (TAOK1) | %Inh (TAOK2) | %Inh (TAOK3) | %Inh (TBK1) | %Inh (TEC) | %Inh (TESK1) | %Inh (TGFBR1) | %Inh (TGFBR2) | %Inh (TIE1)
COc1cc2nccc(Nc3cccc(Oc4ccccc4)c3)c2cc1OC.Cl [GW284543] | 0% | 0% | 0% | 0% | 0% | 45% | 3% | 41% | 0% | 9%
CCC(=O)c1c(-c2ccccc2)c2cc(Cl)ccc2c(=O)n1Cc1cc(S(C)(=O)=O)n(CC(N)=O)n1 | 0% | 0% | 15% | 0% | 12% | 0% | 0% | 0% | 0% | 0%
CN1C(=O)C(Nc2cc(Cl)c(O)c(Cl)c2)=C(c2ccc(Cl)cc2)C1=O [SB-404321] | 0% | 0% | 0% | 0% | 4% | 0% | 0% | 6% | 0% | 0%
CCS(=O)(=O)c1ccc(OC)c(Nc2ncc(-c3ccc(F)cc3)o2)c1.Cl [GW591947] | 0% | 0% | 0% | 0% | 3% | 0% | 1% | 0% | 0% | 0%
COc1ccc(-c2cc3c(C)nc(N)nc3n([C@H]3CC[C@H](OCCO)CC3)c2=O)cn1 | 19% | 0% | 0% | 0% | 6% | 0% | 6% | 0% | 3% | 0%
CCc1nc(-c2cccc(C)c2)c(-c2ccncc2)s1 | 0% | 0% | 14% | 0% | 35% | 0% | 0% | 0% | 13% | 0%
Cn1c(=O)c(F)c(Nc2ccc(I)cc2F)c2c(=O)n(OC[C@H](O)CO)cnc21 | 0% | 0% | 27% | 0% | 52% | 30% | 31% | 20% | 13% | 0%
COc1ccc(CNC(=O)NC2CCN(c3ccnc(Nc4ccc(F)cc4)n3)C2)cc1 (centres unmarked) [GSK1379706] | 6% | 0% | 0% | 0% | 27% | 17% | 7% | 46% | 0% | 12%
O=C(Nc1n[nH]c2nc(-c3ccccc3)c(Br)cc12)C1CC1 [SB-708998] | 0% | 9% | 0% | 16% | 4% | 0% | 7% | 0% | 6% | 14%
COc1ccc(-n2cnc3c(N)ncnc32)cc1 [SKF-97236] | 30% | 20% | 1% | 21% | 9% | 0% | 3% | 0% | 23% | 23%
Nc1ncnc2c1ncn2-c1cccc2ccccc12 [SKF-97184] | 3% | 0% | 9% | 0% | 30% | 0% | 0% | 40% | 11% | 0%
COc1cc2ncn(-c3cc(OCc4ccc(S(C)(=O)=O)cc4)c(C(N)=O)s3)c2cc1OC [GW869979] | 0% | 18% | 0% | 0% | 34% | 12% | 0% | 0% | 0% | 0%
C[C@@H]1CC[C@H](C(=O)NC2CCCCC2)CN1c1cc(-c2ccc3c(N)n[nH]c3c2)nc(N)n1 [GSK2291363] | 0% | 0% | 0% | 0% | 30% | 9% | 34% | 16% | 0% | 15%
COC(=O)c1c(-c2ccccc2)c2cc(Br)ccc2c(=O)n1Cc1ccc(S(C)(=O)=O)cc1 | 39% | 0% | 0% | 0% | 19% | 25% | 22% | 4% | 0% | 21%
COc1cc(Nc2nccc(N3CCC(NC(=O)C4COc5ccccc5O4)C3)n2)cc(OC)c1OC (centres unmarked) [GSK1379761] | 7% | 11% | 0% | 5% | 0% | 0% | 33% | 12% | 0% | 17%
COc1cc2nccc(Nc3ccc(OCc4ccc(NC(C)=O)cc4)cc3)c2cc1OC.Cl [GW440135] | 0% | 0% | 0% | 1% | 0% | 0% | 13% | 21% | 5% | 1%
COc1ccc(-c2coc3ccc(-c4nnc(SCc5cccc(C#N)c5)o4)cc23)cc1 | 23% | 0% | 10% | 0% | 10% | 0% | 0% | 11% | 0% | 17%
